This passage reports Potency results from PubChem BioAssay AID686978 (National Center for Advancing Translational Sciences (NCATS), 2013).

Screen size: about 420,000 compounds; about 64,000 (15%) were called active. Inconclusive results (about 27%) are left out. Calls follow the shape of the dose curve; as a rule, active = well fitted inhibition curve with a large enough effect; inconclusive = small, poorly fitted or top-dose-only effect; inactive = flat fitted curve, though single readings scatter. The list is a sample of the results. Where a call stands in place of a potency, no number is given.
Potency is read from the fitted curve at half-maximal effect.

This experiment is described as follows: qHTS for Inhibitors of human tyrosyl-DNA phosphodiesterase 1 (TDP1): qHTS in cells in absence of CPT. Also: nearly all actives have a fitted effect of over 55% in size. The following applies: DT40 Tdp1-/- hTDP1 cells, no CPT, ATP luminescence, 48 h; activity change, negative = growth inhibition: at 46.2 µM (top of the series). The gist of the method: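 Readout: luminescence from CellTiter-Glo after 30 min in the dark at RT. Cells: DT40 Tdp1-/- with stable hTDP1, 400/well. Exposure: compounds alone, ≥48 hr, 37 °C.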
On to `CC(C)c1ccc(NC(=S)NNc2ccc(Cl)c(C(=O)O)c2)cc1`, for which the Potency result is “inactive”.
For `COc1cccc(NC(=O)COc2cc(C)cc3oc(=O)cc(C)c23)c1`, the Potency result is “inactive”.
The same measure for `O=C(CCl)Nc1cccc(CP(=O)(c2ccccc2)c2ccccc2)c1`: 2.59 µM (active).
On to `CCOC(=O)N1CCN(C(=O)C2CCN(S(=O)(=O)c3cc(Cl)ccc3OCC)CC2)CC1`, for which the Potency result is “inactive”.
The same measure for `Cc1nnc(NC2=NCCCCC2)o1`: “inactive”; for `CCCn1c(NCc2ccc(N(CC)CC)cc2)nc2ccccc21`: 8.2 µM (active); for `Cc1c(CNCCc2ccccc2)c(C(=O)O)c(C)n1-c1ccccc1`: “inactive”.
Regarding `CCCC(=O)C1CCN(Cc2ccccc2)CC1`, the Potency entry is “inactive”.
For `CN=C1S/C(=C\c2c(OC)cc(OC)cc2OC)C(=O)N1C`, the Potency entry was “inactive”.
On to `Fc1ccc(-c2csc(-c3ccc(C4SCCS4)cc3)n2)cc1F`, for which the Potency entry was “inactive”.
Turning to `CCN(CC(=O)Nc1ccc2c(c1)OCO2)S(=O)(=O)c1ccccc1`, the Potency entry is “inactive”.
Regarding `Cc1cc(C(=O)COc2ccccc2Cl)c(C)n1C1CC1`, the Potency is 6.51 µM (active).
For `CC1C(=O)N(Cc2cn(CC3CCCCC3)nn2)CCS(=O)(=O)N1Cc1ccc(-c2cccc(N(C)C)c2)cc1` (stereo not given), the Potency is 7.31 µM (active).
For the compound `Nc1c(C(=O)O)cnn1-c1ccccc1`, the Potency entry is “inactive”.
The same measure for `COc1cccc(C2CC(c3ccccc3)=NN2S(=O)(=O)c2ccccc2)c1OC` (stereo not given): 25.9 µM (active).
In the case of `COc1ccc(CNS(=O)(=O)c2cc(-c3cc(C)no3)ccc2C(C)C)cc1`, the Potency was 0.731 µM (active).
`COc1ccccc1C(=O)NC(=O)COC(=O)C1CC1`: the Potency result is “inactive”.
In the case of `O=C(O)/C=C/c1ccc2c(c1)OCCO2`, the Potency entry is “inactive”.
The entry for `O=C(c1ccc(OC2CCN(Cc3ccccn3)CC2)cc1)N1CCCCCC1` is “inactive”.
With `O=C(CSC1=Nc2ccccc2C2=NC(c3ccccc3)C(=O)N12)NCC1CCCO1` (stereo not given), the Potency result was “inactive”.
On to `O=c1c(Cl)c(NC2CC2)cnn1-c1ccccc1`, for which the Potency result is “inactive”.
For the compound `Cc1ccc(N(CC(=O)NC2CCCCC2)C(=O)CCCC(=O)Nc2ccccn2)c(C)c1`, the Potency entry was “inactive”.
The entry for `Cc1snc(SCc2c(F)cccc2Cl)c1C#N` is “inactive”.
For the compound `C=CCc1cccc2cc(C(=O)OCC)c(=O)oc12`, the Potency result is “inactive”.
`CCNC(=O)c1c(O)c2cccc3c2n(c1=O)CC3`: the Potency was 23.1 µM (active).
`O=C(Nc1ccc(NC(=O)c2cccs2)cn1)c1ccco1`: the Potency result was “inactive”.
For `N#CCCn1ncc2ccccc21`, the Potency result is “inactive”.
For the compound `CC(=O)c1c(C)oc2ccc(NS(=O)(=O)c3ccc(C(=O)O)cc3)cc12`, the Potency result is “inactive”.
Regarding `CCOC(=O)CSc1nc2c(c(=O)n(C)c(=O)n2C)n1Cc1ccccc1F`, the Potency entry is “inactive”.
The same measure for `O=[N+]([O-])c1ccc(F)cc1Oc1nc(-c2cccnc2)nc2ccccc12`: 18.4 µM (active); for `CSc1ccc(CNC(=O)c2ccc(NC(=O)C3=CSCCO3)cc2)cc1`: “inactive”.
Consider `CCOC(=O)N1CCN(C(=O)C2CCCN(c3ncnc4c3sc3cccc(F)c34)C2)CC1` (stereo not given), for which the Potency was 6.51 µM (active).
Turning to `O=C(O)c1ccc(S(=O)(=O)N2CCOCC2)o1`, the Potency result is “inactive”.
Consider `OC(CBr)C[n+]1cccc2cc(Br)ccc21` (stereo not given), for which the Potency was 11.2 µM (active).
The same measure for `COc1cc(OC)cc(C(=O)Nc2cc3nn(-c4ccccc4)nc3cc2Cl)c1`: 16.4 µM (active); for `CCCCCN(C(=O)NC(=O)Nc1cccc(C)c1C)S(C)(=O)=O`: “inactive”.
The same measure for `CCOC(=O)c1c(-c2cccc(N)c2)cn2ccccc12`: “inactive”; for `Cc1ccc(C2Nc3ccccc3C(=O)N2CCN2CCNC2=O)cc1` (stereo not given): “inactive”; for `CN1CCN(CC(=O)Nc2cccc([N+](=O)[O-])c2)CC1`: “inactive”.
With `CCn1cc(/C=C(\NC(=O)c2cc(OC)c(OC)c(OC)c2)C(=O)N2CCN(C)CC2)c2ccccc21`, the Potency entry is “inactive”.
For the compound `COc1ccccc1NC(=O)CCCc1c[nH]c2ccccc12`, the Potency result was “inactive”.
The figure for `SCc1nc2ccc(Cl)cc2[nH]1` is 3.98 µM (active).
Take `Cc1ccc(C)c(NC(=O)CN(C)C(=O)c2ccc3ncsc3c2)c1`: the Potency entry is “inactive”.
Consider `CCCCN(C(=O)CSCC(=O)Nc1ccc(OC)cc1)c1c(N)n(CCC)c(=O)[nH]c1=O`, for which the Potency result is “inactive”.
Regarding `O=C(COC(=O)c1ccc(F)cc1)NCCCc1ccccc1`, the Potency result is “inactive”.
As for `Cn1c(N)c(C(=O)COC(=O)c2ccc3ccccc3c2)c(=O)n(C)c1=O`, the Potency entry is “inactive”.
As to `COc1ccc(CC(=O)Nc2ccccc2NC(=O)c2ccco2)cc1OC`, the Potency result was “inactive”.
The figure for `CCN1C(=O)[C@@H]2[C@@H](c3ccc(-c4ccccc4)cc3)N3CCCC[C@@]3(C(=O)OC)[C@@H]2C1=O` is 16.4 µM (active); for `CN(C)CCNC(=O)/C(=C/c1cccc([N+](=O)[O-])c1)NC(=O)c1ccccc1` it is “inactive”; for `Cc1noc(C)c1-c1nc(Nc2ccccc2)c2ccccc2n1` it is “inactive”.
As for `Cn1c2c(c(=O)n(C)c1=O)C1c3ccccc3OCC1C(C)(C)O2` (stereo not given), the Potency result was “inactive”.
The entry for `CC(=O)c1ccccc1NC(=O)COC(=O)C1COc2ccccc2O1` (stereo not given) is “inactive”.
The same measure for `Cc1cc(C)c(/C=C2\C(=O)Nc3ccccc32)[nH]1`: “inactive”; for `C[C@H]1COc2cc(N3CCSCC3)ccc2S(=O)(=O)N1`: “inactive”; for `Cn1c(-c2ccc(F)cc2)cnc1SCC(=O)NNC(=O)Cc1ccccc1`: “inactive”.
In the case of `Cc1c(CCC(=O)O)c(=O)oc2cc(OCc3ccc(Br)cc3)ccc12`, the Potency result was “inactive”.
As to `O=C(c1ccc(Cl)cc1)n1nc(-c2cccnc2)nc1NCc1ccc(F)cc1`, the Potency entry was “inactive”.
The same measure for `CSCCC(NC(=O)c1ccco1)C(=O)NCCc1ccc(F)cc1` (stereo not given): “inactive”.
With `Cc1sc2nc(SCCO)n(-c3ccccc3)c(=O)c2c1C`, the Potency was 13 µM (active).
Consider `COc1ccc(C)cc1S(=O)(=O)NC1CCCCC1`, for which the Potency result is “inactive”.
`Cn1nc(C(F)(F)F)c(-c2ccc(F)cc2)c1NC(=O)CSCC(=O)O`: the Potency result was “inactive”.
For the compound `COC(=O)[C@H]1[C@H]2C[C@H]3c4[nH]c5ccccc5c4CCN3C[C@@H]2CC[C@@H]1O`, the Potency result was “inactive”.
The entry for `Cc1ccc(Cn2c(SCC(=O)N/N=C/c3ccccc3OCC(=O)O)nc3ccccc32)cc1` is “inactive”.
With `COc1ccc(-c2[nH]c3c(c2-c2c(-n4cccc4)n(C)c(=O)n(C)c2=O)c(=O)n(C)c(=O)n3C)cc1`, the Potency entry was “inactive”.
Consider `NC(=O)CSc1nnc(NC(=O)c2ccc(Br)o2)s1`, for which the Potency result is “inactive”.
